Screening data: PubChem, National Center for Advancing Translational Sciences (NCATS)
Rows were chosen to be rich in hits. Some 2.8% of all compounds tested hit in one or more screens of this group.
WRN inhibitor = blocks human WRN helicase | Q14191 | WRN helicase unwinding, fluorescent forked duplex, kinetic | Potency, µM (titrated, usually from 114 µM), without a hit: top-dose activity change, negative = inhibition, usual class: inhibitors | 360,000 compounds, 0.46% hits; further: potency means the concentration at half of the fitted maximal effect; on the % scale 0 is the no-effect control and ±100 the full control effect; nearly all actives have a fitted effect of over 55% in size
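Enzyme (20 nM final) and test compound sit together 15 min at room temperature before substrate addition. Substrate is a single-forked duplex oligonucleotide (100 nM) labelled with fluorophore and quencher, with 2 mM ATP; helicase unwinding raises red fluorescence, read kinetically.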
POLI inh = inhibitors of human DNA polymerase iota. Q9UNA4. Pol iota fluorescent replication assay, 10 min. Potency, µM (doses to about 115 µM), without a hit: at the top dose activity, negative = inhibition, hits mostly inhibitors. AID 588590. 390,000 compounds, 1% hits; further: potency means the concentration at half of the fitted maximal effect
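Pol iota at 10 nM preincubated 15 min with compounds at room temperature; reaction started with fluorescent substrate, 50 nM final. Fluorescence read kinetically at 0 and 10 min; buffer-only wells as negative control.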
PI5P4Ka inh = PI5P4K alpha (human) kinase inhibition; P48426; PI5P4Kalpha enzyme, ADP-Glo luminescence, 60 min; hits give low values; max response, %; 330,000 compounds, 1.2% hits; AID 652105; active means max response of -50% or lower; inconclusive means between -30% and -50%; inactive means -30% or higher; further: value at the top dose of about 77 µM; on the % scale 0 is the no-effect control and ±100 the full control effect
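ADP-Glo luminescence end-point after a 60 min room-temperature kinase reaction. PI5P4Kalpha and substrate in HEPES pH 7.4 buffer with EGTA, 0.1% CHAPS and 5% DMSO; ATP at 5 microM final.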
Pol kappa inh-1 = blocks human DNA polymerase kappa activity | purified Pol kappa, fluorescent DNA synthesis assay, 10 min | 400,000 compounds, 0.53% hits | AID 588579 | Q9UBT6 | Potency, µM (series often up to 107 µM), without a hit: at the top dose activity, negative = inhibition, usual class: inhibitors; further: potency means the concentration at half of the fitted maximal effect; on the % scale 0 is the no-effect control and ±100 the full control effect
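First, compounds were pin-transferred onto 10 nM Pol kappa. After 15 min at room temperature, substrate was added to 50 nM final. Fluorescence was then measured kinetically at 0 and 10 min.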
Pol beta inh = blocks human DNA polymerase beta activity | P06746 | Pol beta primer extension/strand displacement, fluorescence kinetic | Potency, µM (titrated, usually from 114 µM), without a hit: at the highest dose activity change, negative = inhibition, usual class: inhibitors | 340,000 compounds, 1.3% hits | AID 485314; further: potency means the concentration at half of the fitted maximal effect; on the % scale 0 is the no-effect control and ±100 the full control effect
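10 nM enzyme + cpd, 15 min RT; start with substrate 50 nM final; read 0 min and after 10 min RT. Corrected, normalized data; 4-parameter Hill curve fit.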
Pol eta inh-1 = DNA polymerase eta (human) inhibition; Q9Y253; recombinant Pol eta, fluorescent DNA replication assay; Potency, µM (doses to about 114 µM), for inactives: at the top dose activity change, negative = inhibition, hits mostly inhibitors; 390,000 compounds, 1.2% hits; AID 588591; further: potency means the concentration at half of the fitted maximal effect; on the % scale 0 is the no-effect control and ±100 the full control effect
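Pol eta at 10 nM preincubated with compounds 15 min at room temperature; reaction started with fluorescent substrate (50 nM final) and read kinetically at 0 and 10 min.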
PGK validate = blocks T. brucei phosphoglycerate kinase. shares compounds with Pol kappa inh-1. TbPGK coupled GAPDH assay, Kinase-Glo luminescence. Potency, µM (series often up to 57.5 µM), for inactives: at the highest dose activity change, negative = inhibition, actives largely listed as inhibitors. 500 compounds, 79% hits. AID 686980; further: potency means the concentration at half of the fitted maximal effect; on the % scale 0 is the no-effect control and ±100 the full control effect; nearly all actives have a fitted effect of over 65% in size
Pol iota confirm = Inhibitors of human DNA polymerase iota, confirmation; Potency, µM, hits mostly inhibitors; AID 720496; Pol iota primer extension, TAMRA/BHQ fluorescence; 1,500 compounds, 77% hits; shares compounds with Pol kappa inh-1; further: potency means the concentration at half of the fitted maximal effect
Pol kappa inh-2 = Pol kappa (human) inhibition, cherry-pick confirmation; AID 720501; purified Pol-kappa, fluorescent strand-displacement substrate; Potency, µM, actives largely listed as inhibitors; 920 compounds, 76% hits; shares compounds with Pol eta inh-1; further: potency means the concentration at half of the fitted maximal effect
Pol eta inh-2 = Pol eta (human) inhibition, cherry-pick confirmation; shares compounds with Pol eta inh-1; Pol eta primer extension, TAMRA/BHQ fluorescence, 10 min; Potency, µM, actives largely listed as inhibitors; 2,600 compounds, 64% hits; further: potency means the concentration at half of the fitted maximal effect
An asterisk follows results filed as active; ? = inconclusive; nt = no result shown; [ ] = dose if it differs, or a comment. Unless noted, the call rests on the fitted dose curve; in most records, active means well fitted curve in the direction sought with a large enough effect; inconclusive means small, poorly fitted or top-dose-only effect, or another doubt; inactive means no such curve, though single readings can be large; an effect the other way counts as inactive or inconclusive.

SMILES	WRN inhibitor	POLI inh	PI5P4Ka inh	Pol kappa inh-1	Pol beta inh	Pol eta inh-1	Pol iota confirm	Pol kappa inh-2	Pol eta inh-2	others
CCc1ccccc1Nc1nn2c(=O)c3ccc(C(=O)Nc4cc(C)cc(C)c4)cc3nc2s1	nt	11%	nt	1%	2%	?	nt	nt	nt
Clc1c(Cl)c(Cl)c(Cl)c(Cl)c1Cl	nt	nt	nt	17%[60.1 µM]	nt	nt	nt	nt	nt
O=[N+]([O-])c1ccc(N2CCCC2)c(F)c1Br	3%	?	0	-4%	42%	-14%	nt	nt	nt
CCN1C(=O)/C(=C/c2ccc3c(c2)CCN3CCCCl)C(=O)NC1=S	-32%[11.6 µM]	14µM*	-73*	45µM*	28µM*	13µM*	67*	nt	43*
CCOP(=O)(OCC)C(O)c1ccccc1 (stereo not given)	1%	12%	1	-7%	?	-5%	nt	nt	nt
CCCCNC(=O)/C(C#N)=c1\s/c(=C\c2ccccc2OC(F)F)c(=O)n1CCCOC	-11%[57.1 µM]	32%	7	-2%	34%	-8%	nt	nt	nt
O=C1NC(=S)N(c2ccc(F)cc2)C(=O)/C1=C\c1ccoc1	?	?	-87*	1µM*	2.2µM*	1µM*	nt	nt	nt	PGK validate=0.23µM*
Cc1c(C(=O)c2cccc3ccccc23)c2cccc3c2n1[C@@H](CN1CCOCC1)CO3	nt	nt	nt	-10%[60.1 µM]	nt	nt	nt	nt	nt
Cc1ccc(/C=C2\C(=O)NC(=S)N(c3cccc(F)c3)C2=O)o1	50µM*	?	-77*	32µM*	-3%	7.1µM*	34*	nt	17*
C=Cc1cc(OC)c2c(c1)c(=O)oc1c2cc(OC)c2c(O)ccc(C3OC(C)C(O)C(C)(O)C3O)c21 (stereo not given)	10µM*	2.5µM*	17	4µM*	nt	1.4µM*	4.7*	nt	11*
N#CC1=C(N)Oc2n[nH]c(-c3cccs3)c2C1c1ccco1 (stereo not given)	-32%	13µM*	-26	-16%	-2%	?	nt	nt	nt
COc1cc(/C=C2\C(=O)NC(=O)N(c3ccccc3)C2=O)cc(OC)c1O	-29%	25µM*	nt	0%	2%	3%	nt	nt	nt
Cc1ccccc1N(CC(=O)NC1CCCC1)C(=O)c1csnn1	2%	87%	-3	-5%	37%	-2%	nt	nt	nt
O=[N+]([O-])c1ccc(N(CCO)CCO)c2c1no[n+]2[O-]	-3%[11.6 µM]	nt	?	nt	nt	28µM*	nt	nt	nt
